Screening data deposited in PubChem BioAssay by National Center for Advancing Translational Sciences (NCATS).
Shiga toxin inh: A qHTS for Small Molecule Inhibitors of Shiga Toxin. inhibition, % at 38.7 µM. hit rate 9.2% among 290,000. Vero cells, Shiga toxin protein synthesis inhibition reporter; in the data active means inhibition mostly above about 28%, no sharp cut-off; inactive means mostly below about 43%
SARS PLP yeast: qHTS of Yeast-based Assay for SARS-CoV PLP; hit rate 0.19% among 330,000; AID 485353, 2010; Potency, µM (top dose mostly 32.9 µM), usual class: activators; S. cerevisiae expressing SARS-CoV PLpro, growth rescue; calls by dose curve; further: nearly all actives have a fitted effect of over 55% in size
Pf growth 48h: Primary qHTS for delayed death inhibitors of the malarial parasite plastid, 48 hour incubation. hit rate 5.9% among 310,000. P. falciparum luciferase growth in erythrocytes, 48 h. AID 504832, 2011. Potency, µM (series often up to 28.7 µM), hits mostly inhibitors
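Here the parasites carry a stable luciferase gene and grow inside erythrocytes in Albumax-based RPMI medium with compound for one erythrocytic cycle. Activity is scored as loss of luminescent signal.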
NS1 inh: qHTS Assay for Inhibitors of Influenza NS1 Protein Function; Potency, µM (top dose mostly 46.1 µM); hit rate 0.4% among 270,000; AID 2326, 2010; calls by dose curve; further: actives are rising curves; nearly all actives have a fitted effect of over 50% in size
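Growth recovery, yeast-based: influenza A NS1 expressed in S. cerevisiae causes slow growth, and suppressors are detected by OD600. The parent strain without NS1 is used as positive control.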
CHX counter: Cycloheximide Counterscreen for Small Molecule Inhibitors of Shiga Toxin | hit rate 12% among 300,000 | max response, % | cell reporter, cycloheximide protein synthesis inhibition counterscreen; in the data active means max response mostly above about 13%, no sharp cut-off; inactive means mostly below about 14%; further: read at 38.3 µM for the half of the compounds with a filed dose
Pf growth 96h: Primary qHTS for delayed death inhibitors of the malarial parasite plastid, 96 hour incubation. P. falciparum luciferase reporter growth, 96 h. Potency, µM (titrated, usually from 28.7 µM), actives largely listed as inhibitors. hit rate 6.9% among 320,000. AID 504834, 2011
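Plates of compound plus infected erythrocytes (2% hematocrit, 0.05% parasitemia final) incubate 96 hours, 37 C, 5% CO2. Detection reagent added; reduced luminescence from the parasites' luciferase reporter flags inhibition.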
Large screens that a line does not name were inactive. In the library only some 21% were active in any assay of this set; here they are far more common. Unless noted, the call rests on the fitted dose curve; in most records, active means well fitted inhibition curve with a large enough effect; inconclusive means small, poorly fitted or top-dose-only effect, or another doubt; inactive means no such curve, though single readings can be large or run the other way.

COc1ccc(/C(N)=N/OC(=O)CC2CCCCC2)cc1	Shiga toxin inh 159, CHX counter 47
CC1(c2ccc3noc(-c4ccc(F)cc4)c3c2)OCCO1	CHX counter 18.5, Pf growth 96h inconclusive (no result: Pf growth 48h)
N/C(=N\NC(=O)Nc1ccccc1)c1ccccn1	Shiga toxin inh 57.2, CHX counter 44.6
O=S(=O)(NC1CC(NS(=O)(=O)OCC(Cl)(Cl)Cl)C2CCCCC12)OCC(Cl)(Cl)Cl (stereo not drawn)	Pf growth 96h inconclusive
CC1CCC(NC(=O)C(NC(=O)c2ccccc2)C(C)C)CC1 (stereo not drawn)	none
CCCCn1c(-c2ccccc2C)nc2cc3[nH]c(=O)c(C(C)C)nc3cc21	Pf growth 48h inconclusive, Pf growth 96h inconclusive
COc1ccccc1N1CCN(C(=O)c2cccc(S(=O)(=O)N3CCCCCC3)c2)CC1	Pf growth 48h 13.1µM, Pf growth 96h inconclusive (no result: Shiga toxin inh, NS1 inh, CHX counter)
CCOC(=O)C1(CCCc2ccccc2)CCN(C(=O)CN2C(=O)CSC2=O)CC1	Pf growth 48h inconclusive, Pf growth 96h inconclusive
CN(C)CC#Cc1cncc(C(=O)NNC(=O)Nc2ccc(Cl)cc2)c1	none
CC[C@H](C)Cc1cn([C@@H](CCCN=C(N)N)C(=O)NCCCCCCCCCCC(=O)N2CCNCC2)nn1	Pf growth 48h 4.7µM, Pf growth 96h inconclusive (no result: Shiga toxin inh, NS1 inh, CHX counter)
Cn1cnc2cc(NC(=O)c3ccco3)ccc21	Shiga toxin inh 78.8, CHX counter 24.9
CCn1c(-c2c[nH]c3ccccc23)n[nH]c1=S	none (no result: Pf growth 96h)
CC(NS(=O)(=O)c1cccc(C(=O)NCc2ccncc2)c1)c1ccccc1 (stereo not drawn)	none (no result: Shiga toxin inh, NS1 inh, CHX counter)
CCOC(=O)C1=C(COC(=O)c2ccc(Br)o2)NC(=O)NC1C (stereo not drawn)	none
Cc1ccccc1CN1CCC(n2nccc2NC(=O)c2ccc3c(c2)OCO3)CC1	Shiga toxin inh 34, Pf growth 96h 9.3µM
CCOC(=O)C1(CCOc2ccccc2)CCN(Cc2ccc(C)s2)CC1	Pf growth 48h 13.1µM, Pf growth 96h 10.4µM
COc1ccc(/C=N/Nc2cn[nH]c(=O)c2Cl)cc1	CHX counter 29 (no result: NS1 inh)
Nc1c2c(nc3sc4c(c13)CCCCC4)CCCC2	Shiga toxin inh 137, Pf growth 48h inconclusive, CHX counter 62
O=C(CN1C(=O)NC2(CCCC2)C1=O)OCCOc1ccccc1Cl	none (no result: Shiga toxin inh, NS1 inh, CHX counter)
CCOC(=O)C1C(=O)C=C(c2ccc(C)cc2)CC1c1ccco1 (stereo not drawn)	Shiga toxin inh 54, Pf growth 48h inconclusive, CHX counter 21
O=C1c2oc3ccc(Cl)cc3c(=O)c2C(c2cccnc2)N1Cc1ccco1 (stereo not drawn)	none
COc1ccc(Cl)cc1S(=O)(=O)N1CCC(C(=O)NC2CCCC2)CC1	none (no result: SARS PLP yeast)
c1ccc(COc2ccc(Nc3ncnc4nc[nH]c34)cc2)cc1	Pf growth 96h inconclusive (no result: Pf growth 48h)
COc1ccc(CCN(C)C(=O)/C=C/c2c(Cl)nc3ccccn23)cc1OC	Pf growth 48h 11.7µM, Pf growth 96h inconclusive (no result: NS1 inh)
CC(C)(C)NC(=O)CN(C(=O)CCC(=O)Nc1nccs1)c1ccc(F)cc1	NS1 inh inconclusive
O=C(N1CCOCC1)N(Cc1cccs1)C1CCCC1	Pf growth 96h 7.4µM
CS(=O)(=O)N1CCN=C1SCc1ccc([N+](=O)[O-])cc1	none (no result: NS1 inh)
Nc1ccc(Oc2ccc3nc(-c4ccccc4)c(-c4ccccc4)nc3c2)cc1	Pf growth 48h inconclusive, Pf growth 96h inconclusive
CCCCCn1c(CNC(=O)c2cccs2)nc2ccccc21	Pf growth 48h inconclusive, Pf growth 96h 0.59µM
C=CCNC(=O)c1ccc(NC(=O)C2=CSCCO2)cc1	CHX counter 23
O=C(c1ccoc1)N1CCC2(CCCN(Cc3ccc(F)c(F)c3)C2)C1 (stereo not drawn)	Pf growth 48h inconclusive, Pf growth 96h 11.7µM
O=C(CCn1c(=O)[nH]c2ccsc2c1=O)Nc1ccc(F)c(F)c1	none
O=C1OCCC1Sc1nnc(-c2ccc(F)cc2)n1Cc1ccccc1 (stereo not drawn)	none
COC(=O)CC/C(O)=C1\C(=O)CC(C)(C)CC1=NCc1nc2ccccc2[nH]1	Pf growth 48h inconclusive (no result: NS1 inh)
CC(NC(=O)NC(=O)c1cccc([N+](=O)[O-])c1)C1CC1 (stereo not drawn)	Pf growth 48h 10µM
